Results as given in PubChem BioAssay.
A number with no mark means an inactive call. Active and inactive are the calls of the source.

test: viability profiling in MM1S myeloma cells – cell-based, resazurin fluorescence, basal, 24 h, PK04 Diversity Set, profiling panel (AID 1174); conditions: higher = more signal, called active from +8 up or from −8 down;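 also: MM1S multiple myeloma cell line; test concentration not given here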

Compound | z-score
CC(C)c1ccc(NN2C(C(O)c3ccc4c(c3)OCO4)C=CC3C(=O)N(c4ccccc4)C(=O)C32)cc1 (stereo unspecified) | -0.165
CN1C(=O)[C@@]2(CCC(=O)OC(C)(C)C)N=C(c3ccc(OCCCO)cc3)O[C@H]2c2ccccc21 | -1.82
COC(=O)[C@@]1(Cc2ccc(F)cc2)[C@@H]2C(=CC(=O)[C@H]2CC(=O)C(=O)N(C)C)CN1C(=O)c1ccccc1 | -2.73
O=C(CS)NCCCCCNC(=O)[C@H]1C[C@H]2C(=O)N3CCC[C@H]3C(=O)N2[C@H]1c1cccc(OCCO)c1 | 0.85
C=CCOC(=O)[C@H]1[C@@H]2C(=O)O[C@@H](c3ccccc3)[C@@H](c3ccccc3)N2[C@@H](c2ccc(OCCOC(=O)[C@H]3C[C@H]4C(=O)N[C@@H](Cc5ccccc5)C(=O)N4[C@H]3c3ccc(O)cc3)cc2)[C@]12C(=O)Nc1ccccc12 | 1.17
COc1ccc([Si](C)(C)[C@@H]2[C@@H](CCO)O[C@]3(C(=O)N(Cc4ccc(NC(C)=O)cc4)c4ccccc43)[C@H]2C)cc1 | -5.15
CCCCCN1CC=CC23O[C@@H]4C=CCOC(=O)[C@@H]4[C@H]2C(=O)N(CCCCCCO)[C@@H]3C1=O (stereo partly specified) | 0.806
COC(=O)C1(C)C=C2C(=C(c3ccccc3)C(=O)C2C)CN1 (stereo unspecified) | -1.71
CC(C)N1CC=CC23O[C@@H]4C=CCCOC(=O)C4[C@H]2C(=O)N(CCCCCCO)[C@@H]3C1=O (stereo partly specified) | 0.98
COc1ccc([Si](C)(C)[C@H]2[C@H](CCO)O[C@@]3(C(=O)N(Cc4cccc(NC(=O)[C@H](C)O)c4)c4ccccc43)[C@@H]2C)cc1 | -9.08 (active)
COc1ccc(CCNC(=O)[C@@H]2c3ccccc3C(=O)N(c3ccc(C)cn3)[C@H]2c2ccc(CO)cc2)cc1 | -0.806
C=CCNC(=O)[C@H]1[C@@H]2C(=O)O[C@@H](c3ccccc3)[C@@H](c3ccccc3)N2[C@@H](c2ccc(O)cc2)[C@]12C(=O)N(C(=O)OCCOC)c1ccc(C#CC3=CCCCC3)cc12 | -0.61
[N-]=[N+]=NCc1ccccc1[C@@H]1OC(c2ccc(OCCCO)cc2)=N[C@]1(Cc1ccccc1)C(=O)N1CCOCC1 | -1.15
CC(C)C[C@@H]1NC(=O)[C@H]2C[C@@H](C(=O)NCCCCCCN(C)C)[C@@H](c3cccc(OCCO)c3)N2C1=O | -0.891
C=C(/C(=C/C[C@@H](OC(=O)c1ccncc1)c1ccc(OCCO)cc1)c1cnc2ccccc2c1)C(C)C | -0.684
CS(=O)(=O)CCOC(=O)C1=CC(CCCO)=CC(c2cccs2)N(Cc2cccc(OC(F)(F)F)c2)C=C1C(=O)OCCS(C)(=O)=O (stereo unspecified) | -1.21
COCCCNC(=O)[C@]1(CCC(=O)OC(C)(C)C)N=C(c2ccc(OCCCO)cc2)O[C@@H]1c1ccccc1N=[N+]=[N-] | -0.637
Cc1ccc(C2CC=C(C(=O)O)CN2S(=O)(=O)c2ccc(C)cc2)cc1 (stereo unspecified) | -0.955

Compound | z-score
O=C1O[C@@H](c2ccccc2)[C@@H](c2ccccc2)N2[C@@H](c3ccc(OCCO)cc3)[C@]3(C(=O)Nc4ccccc43)[C@@H](C(=O)N3CCN(c4ncccn4)CC3)[C@H]12 | -0.271
COCCOC(=O)N1C(=O)[C@@]2(c3cc(C#CCNC(N)=O)ccc31)[C@H](c1ccccc1OCCO)N1[C@H](c3ccccc3)[C@H](c3ccccc3)OC(=O)[C@H]1[C@@H]2C(=O)N1CCN(c2ncccn2)CC1 | -0.0546
COCCOC(=O)N1C(=O)[C@@]2(c3cc(C#Cc4ccc(OC)cc4)ccc31)[C@H](C(=O)N1CCN(c3ncccn3)CC1)[C@H]1C(=O)O[C@H](c3ccccc3)[C@H](c3ccccc3)N1[C@@H]2c1ccc(OCCO)cc1 | 0.468
CN(C)CCCNC(=O)[C@@H]1c2ccccc2C(=O)N(Cc2cc(F)cc(C(F)(F)F)c2)[C@H]1c1ccc(CO)cc1 | -0.62
CCCNC(=O)[C@@H]1c2ccccc2C(=O)N(c2ccc(C)cn2)[C@H]1c1ccc(CO)cc1 | -0.472
CN1C(=O)C2C=CC(C(O)c3ccc(I)cc3)N(NC(=O)OC(C)(C)C)C2C1=O (stereo unspecified) | -0.694
COC(=O)c1c(CC[C@@H](CO)NC(=O)N[C@H](Cc2ccccc2)Cn2cc(-c3ccccc3N)nn2)oc(C(C)=O)c1C(=O)OC | 0.505
CCCC=C(CCC)[C@@H](NC(=O)c1ccc(-c2ccccc2)cc1)c1ccc(C(=O)OC)cc1 | -0.438
COCC(=C=CC[C@@H](O)c1ccccc1OCCO)CCO | 0.599
CC1CC/C=C\[C@H]2OC34C=CCN(C(C)C)C(=O)[C@H]3N(CCCO)C(=O)[C@@H]4C2C(=O)O1 (stereo partly specified) | 0.48
Cn1cccc1C(O)C1C=CC2C(=O)NC(=O)C2N1Nc1ccccn1 (stereo unspecified) | -1.28
CCCC[C@H]1OB(O)C[C@H]2C1=C(C)C[C@H]1C(=O)N(C)C(=O)[C@H]12 | -0.596
Cc1ccc(S[C@]2(C(=O)NCC(F)(F)F)CC(=O)N(Cc3ccccc3Cl)[C@@H]2c2ccc(CO)cc2I)cc1 | -3.29
CC(C)NC(=O)[C@@H]1c2ccccc2C(=O)N(CC23CC4CC(CC(C4)C2)C3)[C@H]1c1ccc(CO)cc1 | 0.955
CCc1cccc(NC(=O)O[C@H]2[C@H](OC(=O)Nc3ccc4c(c3)OCO4)[C@@H](OC(=O)Nc3ccc4c(c3)OCO4)[C@@H](OC)O[C@@H]2CO)c1 | -0.517
CC(C)OC(=O)C=C1C[C@@H](c2ccc(C#N)cc2)O[C@@H](c2ccc(C#N)cc2)O1 | -0.793
COC(=O)C1=CCC(c2cccc(Cl)c2)O1 (stereo unspecified) | -0.232
CCCC[C@@H](O)C1=C(C)C[C@H]2C(=O)N(Cc3ccccc3)C(=O)[C@H]2[C@H]1CO | -0.327
